Compound activity as filed in PubChem BioAssay.
The entries come from a sample that favours hits as a whole.
SF-1 inh: blocks the human nuclear receptor SF-1 | Q13285 | CHO-K1 Gal4-SF-1 LBD luciferase reporter | inhibition, % at 10 µM | 0.55% of 65,000 active | AID 525;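 active means inhibition above the mean inhibition of all tested compounds plus 3 SD, cut at about 48% in these data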;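 further: 0% = SF-1 transfected cells with DMSO and 100% = mock-transfected cells lacking SF-1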
Target sequence (Q13285 whole entry, looked up, the tested form may be a part): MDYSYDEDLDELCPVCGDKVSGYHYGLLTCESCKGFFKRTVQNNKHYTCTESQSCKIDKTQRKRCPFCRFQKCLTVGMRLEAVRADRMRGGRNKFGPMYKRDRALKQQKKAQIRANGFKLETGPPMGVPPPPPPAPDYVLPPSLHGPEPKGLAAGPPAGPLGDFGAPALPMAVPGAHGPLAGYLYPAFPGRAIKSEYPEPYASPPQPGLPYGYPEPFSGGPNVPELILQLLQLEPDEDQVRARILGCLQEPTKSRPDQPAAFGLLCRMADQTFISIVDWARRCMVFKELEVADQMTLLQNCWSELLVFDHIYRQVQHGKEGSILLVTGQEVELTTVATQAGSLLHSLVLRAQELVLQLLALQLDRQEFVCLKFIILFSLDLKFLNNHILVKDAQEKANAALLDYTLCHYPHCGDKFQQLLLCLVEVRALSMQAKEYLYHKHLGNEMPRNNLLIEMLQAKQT
Numbers without * were called inactive.

SMILES	SF-1 inh
COCCn1c(SCc2nc3ccccc3s2)nc2ccccc21	-50
COc1ccccc1N(CC(=O)NC1CCCC1)C(=O)c1csnn1	-7
N#Cc1c(NC(=O)CSc2ncn[nH]2)sc2c1CCCCC2	88*
CC(OC(=O)CNC(=O)c1ccc2c(c1)OCO2)C(=O)NCCC1=CCCCC1 (configuration not stated)	0
C/C(NCc1cccnc1)=C(\C#N)C(=O)NCc1ccccc1	5
O=C(CCN1C(=O)c2ccccc2C1=O)OCn1nnc2ccccc2c1=O	4
Cc1cccc(-n2ncc3c(N(C)C4CCCCC4)ncnc32)c1	77*
CS(=O)(=O)N(CC(=O)NCc1ccncc1)c1cc(Cl)cc(Cl)c1	14
CC(NC(=O)C1CCN(c2nnc(-n3cccc3)s2)CC1)C12CC3CC(CC(C3)C1)C2 (configuration not stated)	-8
c1csc(CNc2ncnc3sccc23)c1	51*
Cc1ccc2cc(C(c3nnnn3Cc3ccccc3)N3CCN(c4ccccc4)CC3)c(=O)[nH]c2c1 (configuration not stated)	-5
COc1cccc(Cn2c(NCc3ccco3)nc3c2c(=O)n(C)c(=O)n3C)c1	63*
CCC(=O)Nc1ccc(N2CCN(C(=O)c3ccccc3C)CC2)cc1	4
CSc1nc(C)c2c(c1C#N)CCCC2	0
COc1ccccc1OCC(=O)Nc1ccc(S(=O)(=O)Nc2nc(C)cc(C)n2)cc1	3
Cc1cc(NS(=O)(=O)c2ccccc2)n(-c2ccccc2)n1	1
CCOc1ccccc1C(=O)N1CCN(c2cccc(Cl)c2)CC1	55*
CCN(CC)c1ccc2cc(-c3nnc(-c4ccncc4)o3)c(=O)oc2c1	-73
COc1cccc(C(=O)Nc2cccc(-c3nnc(-c4ccccc4)o3)c2)c1	-92
CCOC(=O)c1cnc(-n2nc(C)cc2C)nc1Nc1ccc2c(c1)OCO2	6
COC(=O)C1C(O)=C(C=NCC(C)N=CC2=C(O)C(C(=O)OC)C(C)(C)CC2=O)C(=O)CC1(C)C (configuration not stated)	-4
COc1cccc(-n2nnnc2SCC(=O)Nc2cccc(C)n2)c1	1
COc1cc2c(C#N)c(N3CCN(c4ccccc4OC)CC3)nc(N)c2c(N)n1	73*
COc1ccc(S(=O)(=O)NCCC(=O)NCc2ccccc2)cc1	-1
Cc1cnc(C(=O)Nc2nnc(C(C)C)s2)cn1	-68
SMILES	SF-1 inh
CCC(NC(=O)Nc1nnc(C(F)(F)F)s1)(C(F)(F)F)C(F)(F)F	94*
C=CCn1c(=O)[nH]c2cc(C(=O)N3CCN(c4ccc(C(C)=O)cc4)CC3)ccc2c1=O	-14
CCOC(=O)CSc1nc2cc(C(=O)NCc3ccco3)ccc2c(=O)n1-c1ccc(F)cc1	51*
CSc1nc(C)cc(OCNC(=O)c2cccs2)n1	-4
COc1ccc(-c2nc(CSCC(=O)NCc3ccco3)c(C)o2)cc1	69*
COc1ccccc1CC1(C)NC(=O)N(CC(=O)N2CC(C)OC(C)C2)C1=O (configuration not stated)	4
COc1cc(C2C(C#N)=C(N)Oc3cc(C)n(CC4CCCO4)c(=O)c32)cc2c1OCO2 (configuration not stated)	-5
Cc1cc(C)n(-c2nc(C)nc3sc4c(c23)CCC(C)C4)n1 (configuration not stated)	5
COc1cc(CNC2CCC(C)C2)cc(OC)c1 (configuration not stated)	6
CC(C)(C)c1ccc(-c2noc(CCC(N)=O)n2)cc1	87*
CCOC(=O)N1CCC(NC(=O)C2CCN(Cc3nc(-c4ccc(CC)cc4)oc3C)CC2)CC1	16
CN(C)c1ccc(NC(=O)Nc2cccc(Cl)c2)cc1	-64
COc1cccc(NC(=O)CN2CCN(c3ccccc3F)CC2)c1	-14
COc1ccc(N2CCN(CCNC(=O)CCNS(=O)(=O)c3cccs3)CC2)cc1	-10
O=C1c2ccccc2C(=O)N1Cc1nc(-c2ccccc2)no1	15
Cc1nnc(Sc2nc3c(c(=O)[nH]c(=O)n3C)n2CCCc2ccccc2)s1	3
CCOC(=O)CSc1nc(-c2ccc3c(c2)OCO3)ccc1C#N	-64
COc1ccc(NC(=O)N2CCCC(c3nc(-c4ccc(C(C)C)cc4)no3)C2)cc1 (configuration not stated)	59*
NC(=O)c1cc(Cl)cn(-c2ccccc2)c1=O	24
CCN(CC)c1ccc2cc(NC(=O)CCC(=O)O)c(=O)oc2c1	59*
CCCn1c(NC(=O)C2CCN(S(=O)(=O)c3cccs3)CC2)nc2ccccc21	20
COc1ccc(S(=O)(=O)N(Cc2ccccc2)Cc2nc3ccccc3c(=O)[nH]2)cc1	12
C#CC(C)(C)NC(=O)c1ccccc1OC	-11
Cn1c(-c2ccc3ccccc3n2)nc2cnccc21	-65
CC(=O)c1sc(NC(=O)C2(F)C(F)(F)C(F)(F)C(F)(F)C(F)(F)C2(F)F)nc1C	93*
CCOc1ccccc1NC(=O)CSc1nc2cccnc2n1C	9
O=C(CN1C(=O)NC2(CCCCCC2)C1=O)c1ccc2c(c1)OCCO2	-89
